Results on eleven compounds are retold here after PubChem BioAssay (Tox21).

Experiment [1] in a line: qHTS assay to identify small molecule antagonists of the retinoid acid receptor (RAR) signaling pathway - cell viability counter screen (AID 1159551). Also: nearly all actives have a fitted effect of over 35% in size. Also: potency is read from the fitted curve at half-maximal effect. In short, it runs like this:
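Cells (C3RL4) are plated, incubated overnight, dosed with compound in DMSO, then given retinol at 1 uM final. After 6 h at 37 C, CellTiter-Glo is added and luminescence read following 30 min at room temperature.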

Experiment [2] in a line: qHTS assay to identify small molecule agonists of the retinoic acid receptor (RAR) signaling pathway (AID 1159553). The gist of the method:
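Seed C3RL4 reporter cells at 1,000 per well and incubate overnight at 37 C. Add compounds in DMSO, incubate 6 hr. Add luciferase reagent, wait 30 min at room temperature, read luminescence.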

Experiment [3] is described as follows: qHTS assay to identify small molecule antagonists of the estrogen related receptor (ERR) signaling pathway - cell viability counter screen (AID 1224818).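 Also: series mostly up to about 46 µM; viability measured after 17.5 h of compound exposure.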 In short, it runs like this: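 ERR cells, 2,000/well; 6 h settle at 37 C/5% CO2; compound pin transfer (DMSO); 17.5 h at 37 C; CellTiter-Fluor, 30 min, fluorescence read.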
Experiment [4] in a line: qHTS assay to identify small molecule antagonists of the estrogen related receptor (ERR) signaling pathway (AID 1224819;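 also: luminescence from an ERR-driven luciferase reporter measured with One-Glo reagent; series mostly up to about 46 µM; nearly all actives have a fitted effect of over 50% in size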). In short, it runs like this:
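qHTS in ERR cells, 2,000/well, 1536 format. Cpd (DMSO) added after 6 h settle, 18 h 37 C. One-Glo luminescence, 30 min RT.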

Experiment [5] in a line: qHTS assay to identify small molecule agonists of the estrogen related receptor (ERR) signaling pathway (AID 1224820). The gist of the method: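 Luminescence readout (One-Glo, 30 min RT) from NTP-supplied ERR cell line exposed to compounds for 18 h at 37 C. Cells seeded 2,000 per well and pre-incubated 6 h before pin-tool compound transfer.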
(Quantitative high-throughput screening tests each substance at several concentrations.)

For experiment [6], the system named is estrogen-related receptor alpha (ERRalpha) with PGC-1alpha coactivator, human. As to the kind of experiment: qHTS assay to identify small molecule antagonists of the estrogen related receptor signaling pathway with the pleiotropic PPARgamma coactivator (PGC) (AID 1224821; calls by dose curve;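 also: series mostly up to about 46 µM; lower luminescence signal means antagonism of PGC/ERR signalling; nearly all actives have a fitted effect of over 50% in size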). In short, it runs like this: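 PGC/ERR reporter cells; 6 h pre-incubation 37 C/5% CO2; pin-tool compound in DMSO, 18 h 37 C; One-Glo added, 30 min RT; luminescence read. qHTS antagonist mode.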

Experiment [7] can be described thus: qHTS assay to identify small molecule agonists of the estrogen related receptor signaling pathway with the pleiotropic PPARgamma coactivator (PGC) (AID 1224823). In short, it runs like this:
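Luminescence readout (One-Glo, 30 min RT) from PGC/ERR cell line treated 18 h at 37 C with pin-tool-delivered DMSO compound solutions; cells plated 6 h before dosing. Quantitative HTS format.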

The target in experiment [8] is Luciferin 4-monooxygenase (Photinus pyralis) (UniProt P08659). The experiment in a line: qHTS assay to identify small molecule inhibitors of firefly luciferase (AID 1224835). Also: nearly all actives have a fitted effect of over 25% in size. Also: potency is read from the fitted curve at half-maximal effect. As to activity change, negative = inhibition: series mostly up to about 120 µM. In short, it runs like this: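 Inhibition of purified Photinus luciferase is measured by luminescence. Substrate levels (D-luciferin, ATP) sit at their KM values. Each compound is tested in a concentration series.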

A short description of experiment [9]: qHTS assay to identify small molecule antagonists of the constitutive androstane receptor (CAR) signaling pathway - cell viability counter screen (AID 1224837). Also: series mostly up to about 92 µM; nearly all actives have a fitted effect of over 45% in size. In short, it runs like this: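 Viability was measured with CellTiter-Fluor in a HepG2 line carrying stably transfected hCAR and a CYP2B6-2.2kb construct. Cells were exposed for 23 hr at 37 C to 15 compound concentrations with 50 nM CITCO as agonist.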

In experiment [10] the target is Nuclear receptor subfamily 1 group I member 3 (Homo sapiens) (UniProt Q14994). The experiment in a line: qHTS assay to identify small molecule antagonists of the constitutive androstane receptor (CAR) signaling pathway (AID 1224838).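 Also: HepG2 cells stably expressing hCAR with CYP2B6 luciferase reporter stimulated by CITCO; nearly all actives have a fitted effect of over 40% in size.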 Also: potency is read from the fitted curve at half-maximal effect. The gist of the method: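 Antagonist mode used CITCO at a final 50 nM to activate CAR in human hepatoma HepG2 cells carrying stable hCAR and a 2.2 kb CYP2B6 promoter-luciferase construct. Compounds were tested at 15 concentrations over 24 h, with luminescence as the end point.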

Experiment [11] shares this target. As to the kind of experiment: qHTS assay to identify small molecule agonists of the constitutive androstane receptor (CAR) signaling pathway (AID 1224839). Also: nearly all actives have a fitted effect of over 15% in size. Also: potency is read from the fitted curve at half-maximal effect. As to activation: series mostly up to about 92 µM. In short, it runs like this:
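A 15-concentration quantitative screen uses HepG2 cells co-transfected stably with human CAR and CYP2B6-2.2kb reporter. Treatment lasts 24 h with 0.75 uM PK11195 final present; ONE-Glo luminescence is the signal.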

A short description of experiment [12]: qHTS assay to identify small molecule antagonists of the estrogen related receptor signaling pathway with the pleiotropic PPARgamma coactivator (PGC) from Tox21 10K library - cell viability counter screen (AID 1224840; active = well fitted cell-killing curve with a large enough effect in the repeat runs, not every such curve was filed as active; also: nearly all actives have a fitted effect of over 40% in size; also: potency is read from the fitted curve at half-maximal effect). In short, it runs like this: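 Multiplexed viability counter screen in the PGC/ERR cell line: cells treated with DMSO-dissolved compounds for 17.5 hours at 37 C, then viability measured as CellTiter-Fluor fluorescence.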

Experiment [13] can be described thus: qHTS assay to identify small molecule antagonists of the estrogen related receptor signaling pathway with the pleiotropic PPARgamma coactivator (PGC) from Tox21 10K library (AID 1224841; call rule not given here; also: actives are mostly falling curves and most rising ones were filed inactive; nearly all actives have a fitted effect of over 50% in size; also: potency is read from the fitted curve at half-maximal effect; as to activity, negative = inhibition: series mostly up to about 92 µM). In short, it runs like this:
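Steps: plate 2,000 PGC/ERR cells per well; incubate 6 h at 37 C with 5% CO2; transfer compounds from DMSO stocks by pin tool; incubate 18 h at 37 C; add One-Glo; measure luminescence 30 min later.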

Experiment [14] can be described thus: qHTS assay to identify small molecule antagonists of the retinoic acid receptor (RAR) signaling pathway (AID 1159552; also: nearly all actives have a fitted effect of over 50% in size). In short, it runs like this: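 Quantitative HTS in C3RL4 RARE-luciferase reporter cells. Compounds were added with 1 uM (final) retinol; luminescence was read after 6 hr.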
The nature of experiment [15]: qHTS assay to identify small molecule agonists of the constitutive androstane receptor (CAR) signaling pathway - cell viability counter screen (AID 1224836). Also: nearly all actives have a fitted effect of over 45% in size. Also: potency is read from the fitted curve at half-maximal effect. As to viability change, negative = cytotoxic: series mostly up to about 92 µM. In short, it runs like this: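 Counter screen multiplexed with the CAR reporter readout: HepG2 cells co-transfected with hCAR and the CYP2B6-2.2kb construct receive a 15-concentration compound series and 0.75 uM PK11195 (final), then CellTiter-Fluor fluorescence is read after 23 h.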

The nature of experiment [16]: qHTS assay to identify small molecule agonists of the estrogen related receptor signaling pathway with the pleiotropic PPARgamma coactivator (PGC) from Tox21 10K library (AID 1224842). Also: nearly all actives have a fitted effect of over 15% in size. The gist of the method: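 Luminescence from One-Glo (30 min, room temperature) measured after PGC/ERR cells had 18 h at 37 C with pinned compound (23 nL in DMSO). Cells had been seeded at 2,000 per well and pre-incubated 6 h.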

For experiment [17], the target named is Thyrotropin receptor (Homo sapiens) (UniProt P16473). As to the kind of experiment: qHTS assay to identify small molecule agonists of the thyroid stimulating hormone receptor (TSHR) signaling pathway (AID 1224843; calls by dose curve; also: nearly all actives have a fitted effect of over 45% in size). In short, it runs like this: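 A cell-based cAMP HTRF format was run in TSHR-transfected HEK293 cells, 800 per well. Treatment: 30 min, room temperature. Detection: 1 h with labelled cAMP and anti-cAMP cryptate. Concentration-response over 15 points, three replicates.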

The nature of experiment [18]: qHTS assay to identify small molecule agonists of the RXR signaling pathway - cell viability counter screen (AID 1159529). The gist of the method:
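Cell viability is measured by CellTiter-Glo luminescence, 30 min at room temperature, in wells already read for beta-lactamase. Engineered HEK 293T cells (RXR-alpha-UAS-bla) are dosed 16 hr at 37 C. Tetraoctyl ammonium bromide serves as positive control.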

Experiment [19] in a line: qHTS assay to identify small molecule antagonists of the estrogen related receptor (ERR) signaling pathway from Tox21 library - cell viability counter screen (AID 1224834). Also: nearly all actives have a fitted effect of over 30% in size. Also: potency is read from the fitted curve at half-maximal effect. The gist of the method:
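ERR cells, 2,000/well; 6 h settle at 37 C/5% CO2; pin-tool compound transfer in DMSO; 17.5 h at 37 C; CellTiter-Fluor, 30 min; fluorescence intensity.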

The structures appear in SMILES notation. Results filed as inconclusive are left out. Values without a mark were called inactive. Activity calls are given as the source filed them. Unless noted, calls follow the shape of the dose curve; as a rule, active = well fitted curve in the direction sought with a large enough effect in the repeat runs; inconclusive = weak or mixed curves; inactive = no such curve, though single readings can be large; an effect the other way counts as inactive or inconclusive.
% is scaled to controls: 0 for no effect and ±100 for the full control effect.

Sequence of Nuclear receptor subfamily 1 group I member 3 (Homo sapiens) (Q14994 whole entry, looked up): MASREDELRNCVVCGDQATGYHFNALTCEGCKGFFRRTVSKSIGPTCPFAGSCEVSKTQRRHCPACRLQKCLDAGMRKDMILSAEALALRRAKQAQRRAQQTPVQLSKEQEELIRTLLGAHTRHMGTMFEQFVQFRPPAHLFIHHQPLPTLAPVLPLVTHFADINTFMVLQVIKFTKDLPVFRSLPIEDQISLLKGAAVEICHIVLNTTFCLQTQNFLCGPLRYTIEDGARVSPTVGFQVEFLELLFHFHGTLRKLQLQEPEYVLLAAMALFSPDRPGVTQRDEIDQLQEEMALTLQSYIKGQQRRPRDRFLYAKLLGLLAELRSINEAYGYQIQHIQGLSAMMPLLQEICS
Sequence of Luciferin 4-monooxygenase (Photinus pyralis) (P08659 whole entry, looked up): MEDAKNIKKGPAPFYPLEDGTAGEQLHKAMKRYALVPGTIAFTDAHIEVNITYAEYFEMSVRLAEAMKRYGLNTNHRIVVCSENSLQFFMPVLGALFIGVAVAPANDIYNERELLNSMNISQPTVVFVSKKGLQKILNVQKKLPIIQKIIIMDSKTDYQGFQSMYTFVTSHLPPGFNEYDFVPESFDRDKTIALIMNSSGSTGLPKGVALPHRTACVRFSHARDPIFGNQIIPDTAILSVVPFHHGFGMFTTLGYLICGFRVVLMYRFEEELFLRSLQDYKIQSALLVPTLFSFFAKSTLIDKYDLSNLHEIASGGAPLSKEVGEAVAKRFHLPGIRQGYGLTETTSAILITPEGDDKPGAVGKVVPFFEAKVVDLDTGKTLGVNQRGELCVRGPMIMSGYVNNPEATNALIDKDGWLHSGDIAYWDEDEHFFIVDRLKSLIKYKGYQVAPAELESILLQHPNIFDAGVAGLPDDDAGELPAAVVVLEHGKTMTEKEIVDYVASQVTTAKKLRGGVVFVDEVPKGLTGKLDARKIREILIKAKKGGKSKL
Sequence of Thyrotropin receptor (Homo sapiens) (P16473 whole entry, looked up): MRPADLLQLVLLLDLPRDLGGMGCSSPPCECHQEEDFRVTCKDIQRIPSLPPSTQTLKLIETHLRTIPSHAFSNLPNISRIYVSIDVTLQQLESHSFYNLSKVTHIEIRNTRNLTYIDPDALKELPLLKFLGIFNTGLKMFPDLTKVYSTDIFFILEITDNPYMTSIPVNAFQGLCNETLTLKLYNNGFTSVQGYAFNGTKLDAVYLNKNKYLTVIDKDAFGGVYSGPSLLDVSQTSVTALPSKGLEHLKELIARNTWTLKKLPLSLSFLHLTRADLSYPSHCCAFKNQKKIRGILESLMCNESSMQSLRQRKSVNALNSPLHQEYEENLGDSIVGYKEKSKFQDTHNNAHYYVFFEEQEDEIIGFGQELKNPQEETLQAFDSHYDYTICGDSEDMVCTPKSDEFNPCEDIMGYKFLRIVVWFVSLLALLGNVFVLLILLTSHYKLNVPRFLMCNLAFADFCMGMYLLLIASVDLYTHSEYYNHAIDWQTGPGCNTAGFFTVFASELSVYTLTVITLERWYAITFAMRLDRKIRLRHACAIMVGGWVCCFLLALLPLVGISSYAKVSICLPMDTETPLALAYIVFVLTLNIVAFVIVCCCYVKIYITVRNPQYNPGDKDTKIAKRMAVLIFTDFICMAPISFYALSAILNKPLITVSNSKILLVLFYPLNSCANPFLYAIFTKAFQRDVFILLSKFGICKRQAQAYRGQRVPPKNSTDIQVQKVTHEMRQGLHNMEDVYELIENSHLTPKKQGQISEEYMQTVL

On to `CN(C)CCCN1c2ccccc2Sc2ccccc21`, for which the Potency entry in experiment [1], in [2], in experiment [4], in experiment [6], in [8] and in experiment [9] was “inactive” in each case. Moreover, the Potency entry in experiment [10], in experiment [11], in experiment [12] and in experiment [13] was “inactive” throughout. Further, the compound was classed as inactive in [3], in experiment [5] and in experiment [7].
With `CCOC(=O)C(O)c1ccccc1` (stereo unspecified), the Potency entry in experiment [1], in experiment [14], in experiment [2], in experiment [8], in experiment [15] and in [9] was “inactive” each time. Also, the Potency entry in experiment [10], in [11], in experiment [12], in [13], in experiment [16] and in experiment [17] was “inactive” in each case.
For `CCOC(=O)NCCOc1ccc(Oc2ccccc2)cc1`, the Potency entry in [1], in experiment [14], in [15], in experiment [9], in [10] and in [12] was “inactive” throughout. Further, the Potency result in experiment [16] is “inactive”. Moreover, the results for the Potency in experiment [8] and in [11] were 31.7 µM (active) and 48.6 µM (active), respectively.
Consider `CC(=O)[O][Al]`, for which the Potency result in experiment [18], in experiment [2], in experiment [19], in experiment [15], in [9] and in [12] was “inactive” each time. Besides, the Potency result in [13] and in experiment [16] was “inactive” in each case.
As to `C#C[C@]1(O)CC[C@H]2[C@@H]3CCc4cc(OC5CCCC5)ccc4[C@H]3CC[C@@]21C`, the Potency entry in [1], in [14], in [2], in experiment [19], in experiment [8] and in experiment [15] was “inactive” each time. Also, the Potency result in [12] is “inactive”.
Consider `Cc1oc2c(NC(=O)c3c(Cl)cccc3Cl)cccc2c1C(C)(C)O`, for which the Potency entry in experiment [1], in experiment [14], in [2], in [8], in experiment [9] and in experiment [11] was “inactive” throughout. Also, the Potency entry in experiment [16] is “inactive”. The Potency in experiment [10] was 5.45 µM (active).
As for `Nc1ccc(N)c2c1C(=O)c1ccccc1C2=O`, the Potency in experiment [1] is 30.6 µM (active); in experiment [19] it was 15.4 µM (active); in [8] it was 17.8 µM (active); in experiment [15] it was 17.2 µM (active); in [12], 19.3 µM (active); in [13] it was 24.3 µM (active). The Potency result in experiment [14], in [11] and in [16] was “inactive” each time.
`Cc1c(N)cccc1[N+](=O)[O-]`: the Potency result in experiment [18], in experiment [2], in [8], in experiment [9], in [10] and in experiment [11] was “inactive” each time. Moreover, the Potency entry in experiment [12], in [13], in [16] and in experiment [17] was “inactive” in each case.
As for `C/C=C/C(=O)CC`, the activity change, negative = cytotoxicity in experiment [1] is -1.29% [at 19 µM]; in [9], 0.0894% [at 19 µM]. For the same compound, the results for the activity, negative = inhibition in experiment [14] and in [10] were 130% [at 19 µM] and -5.29% [at 19 µM], respectively. Also, the activity change, negative = inhibition in experiment [8] was 3.1% [at 23.6 µM]. In experiment [11], the Potency result is “inactive”. Further, in [12], the viability change, negative = cytotoxic is 7.3% [at 19 µM]. Moreover, the activation in experiment [17] was -10.5% [at 19 µM].
Turning to `C[C@@H]1C[C@H]2O[C@@]3(O[C@@H]2C(C)(C)O)[C@H](O)[C@@]2(C)[C@@H]4CC[C@H]5C(C)(C)[C@@H](O[C@@H]6OC[C@@H](O)[C@H](O)[C@H]6O)CC[C@@]56C[C@@]46CC[C@]2(C)[C@@H]13`, the Potency entry in experiment [1], in experiment [14], in [19], in experiment [8], in [15] and in [9] was “inactive” each time. Besides, the Potency result in experiment [10], in experiment [12], in [13], in experiment [16] and in experiment [17] was “inactive” each time.
With `CN(C)CCN(Cc1ccc(Cl)cc1)c1ccccn1`, the Potency entry in experiment [1], in experiment [14], in experiment [2], in [19], in experiment [8] and in [15] was “inactive” in each case. Besides, the Potency result in experiment [9], in experiment [10], in [11], in experiment [12] and in experiment [17] was “inactive” each time.
